Source: PubChem
An excerpt weighted towards active compounds, which were near 1.6% of everything screened.
CASP6 VEID inh: blocks human caspase-6 cleavage activity | 350,000 tested, 0.53% active | inhibition, % at 12.5 µM | AID 686996 | purified caspase-6, Z-VEID-R110 cleavage fluorescence;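 active means mean inhibition across replicates at least about 35%, with every replicate also reaching that limit, limit read from the data; inconclusive means only one of the two criteria met; inactive means neither criterion met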;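 further: 0% = median of neutral control wells and 100% = no fluorescence left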
SUMO HTRF inh: blocks human SUMOylation mediated by UBC9 | HTRF SUMOylation assay, SAE1/SAE2 + UBC9, in vitro | inhibition, % at 35 µM | 290,000 tested, 0.36% active; in the data active means inhibition above about 50%, passing the limit was not always enough; inconclusive means no clear call, values can overlap the other calls
Target sequence (P63279 whole entry, looked up): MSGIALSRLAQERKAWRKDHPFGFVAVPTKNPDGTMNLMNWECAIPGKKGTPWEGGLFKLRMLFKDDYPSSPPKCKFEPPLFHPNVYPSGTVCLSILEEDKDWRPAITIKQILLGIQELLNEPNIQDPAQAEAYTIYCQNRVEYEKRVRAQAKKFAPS
SIRT5 block: inhibitors of human sirtuin-5 desuccinylase; Purified SirT5, succinyl-peptide AMC, trypsin-coupled fluorescence; inhibition, % at 15 µM; 330,000 tested, 1.1% active; in the data active means inhibition above about 15%; inconclusive means no clear call, values can overlap the other calls
Target sequence (Q9NXA8 whole entry, looked up): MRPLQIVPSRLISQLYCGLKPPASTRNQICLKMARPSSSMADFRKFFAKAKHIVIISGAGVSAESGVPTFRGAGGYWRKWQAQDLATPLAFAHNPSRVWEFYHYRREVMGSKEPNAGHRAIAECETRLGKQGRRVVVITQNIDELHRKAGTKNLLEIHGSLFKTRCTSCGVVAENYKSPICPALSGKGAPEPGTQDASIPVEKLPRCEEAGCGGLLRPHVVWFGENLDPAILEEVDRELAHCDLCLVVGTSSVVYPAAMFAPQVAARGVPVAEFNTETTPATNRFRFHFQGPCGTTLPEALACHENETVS
NSD2 inh: NSD2 (human) methyltransferase inhibition; O96028; NSD2 peptide methylation, AlphaScreen, 120 min; inhibition, % at 12.5 µM; 310,000 tested, 0.54% active; AID 743445; in the data active means inhibition above about 50%
CASP1 counter: selectivity counter-screen: inhibitors of human caspase-1. shares compounds with CASP6 VEID inh. purified caspase-1, Z-YVAD-R110 cleavage fluorescence. activity change, negative = inhibition, % at 35 µM. 100 tested, under 10 active. AID 743289;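 active means compounds lowering fluorescence whose fitted half-maximal concentration is no more than twice their top tested dose; inconclusive means flat fit with 30 to 70% inhibition, or poor fit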
* = called active by the depositor; ? = inconclusive; nt = not tested or not shown; ! = not active in a repeat.

SMILES | CASP6 VEID inh | SUMO HTRF inh | SIRT5 block | NSD2 inh | others
O=C(COC(=O)c1ccccc1)Nc1ncc([N+](=O)[O-])s1 | 84* | nt | 21* | 83* | CASP1 counter=-7
CC(CNc1ccccc1O)C(=O)O (stereo unspecified) | 56* | 19 | 7 | 12 | CASP1 counter=-2
O=C(C[C@@H]1C[C@H]2c3cc(NC(=O)C4CCC4)ccc3O[C@H]2[C@H](CO)O1)NCc1ccc(-c2ccccc2)cc1 | -4 | nt | 25* | nt
Cc1oc2c(cc(NS(=O)(=O)c3ccc(C(C)C)cc3)c3ccccc32)c1C(=O)O | 39* | 20 | 3 | 20 | CASP1 counter=12
C[C@@H]1CN([C@@H](C)CO)C(=O)c2cccc(NC(=O)c3ccncc3)c2O[C@@H]1CN(C)S(=O)(=O)c1ccccc1 | 2 | nt | -3 | nt
COc1ccc(NC(=O)Nc2ccc3c(c2)C(=O)N([C@@H](C)CO)C[C@H](C)[C@H](CN(C)Cc2ccccc2)OCCCC[C@@H](C)O3)cc1 | 2 | nt | 0 | nt
O=C(NCc1ccccc1)c1ccc(Br)cc1[N+](=O)[O-] | 2 | nt | 5 | nt
Cc1ccccc1S(=O)(=O)N1CC(=O)N2[C@@H](CO)[C@H](c3ccc(C#CC4CC4)cc3)[C@@H]2C1 | -2 | nt | 1 | nt
COc1ccc(S(=O)(=O)Nc2ccc3c(c2)C(=O)N([C@@H](C)CO)C[C@@H](C)[C@@H](CN(C)S(=O)(=O)c2ccc(F)cc2)OCCCC[C@H](C)O3)cc1 | 3 | nt | 16* | nt
CCCc1nc2c(=O)n(C)c(=O)nc-2n(C)n1 | 96* | 98* | 1 | nt | CASP1 counter=-12
COc1ccccc1C1CC(c2ccc(Br)cc2)=NN1C(=O)c1cccnc1 (stereo unspecified) | nt | -11 | nt | -1
O=C(c1cccs1)N1CCN(c2nc3c(F)cc(F)cc3s2)CC1 | 1 | nt | 18* | -4
COc1ccccc1-c1ccc([C@H]2[C@H](CO)N(C(C)=O)C23CN(C(C)=O)C3)cc1 | 1 | nt | 3 | nt
CCCOc1cccc(C2C(C(=O)c3ccc(C)o3)=C(O)C(=O)N2c2nc(C)c(C(C)=O)s2)c1 (stereo unspecified) | 2 | 11 | 0 | 2
Cn1c(=O)c2c(-c3ccccc3)n(-c3ccc(N)cc3)cc2n(C)c1=O | 83* | nt | 0 | nt | CASP1 counter=-1
Cc1noc(C)c1S(=O)(=O)Nc1ccc2c(c1)C(=O)N([C@H](C)CO)C[C@H](C)[C@H](CN(C)C(=O)Cc1ccccc1)OCCCC[C@H](C)O2 | -1 | nt | 2 | nt
Oc1cc(O)cc(C=Cc2ccc(O)c(O)c2)c1 | 76* | nt | nt | 90* | CASP1 counter=-8
O=C(N/N=C/c1ccccn1)c1ccc(Cl)cc1 | -4 | 12 | 1 | -2
O=C(O)/C(=C\c1ccc(Cl)c([N+](=O)[O-])c1)c1ccc(S(=O)(=O)N2CCCC2)s1 | 70* | nt | 9 | 49 | CASP1 counter=11
CN(C)c1ccc(/C=C(\C#N)C(=O)NCc2ccco2)cc1 | nt | 22 | nt | nt
O=C(O)C1CCCCC1C(=O)Nc1cccc(Br)c1 (stereo unspecified) | 75* | nt | nt | nt | CASP1 counter=-2
O=[N+]([O-])c1c(Nc2ccccn2)cc(Cl)c2nonc12 | 59* | 93* | -6 | 4 | CASP1 counter=-1
O=C(NC1CCCCC1)N[C@@H]1CC[C@H](CCNS(=O)(=O)c2ccc(F)cc2)O[C@@H]1CO | 3 | nt | 2 | nt
COc1ccc(CN(C)C[C@@H]2Oc3ccc(NC(=O)CCCCCC(=O)Nc4ccccc4N)cc3CC(=O)N([C@H](C)CO)C[C@@H]2C)cc1 | -3 | nt | 3 | nt
C[C@@H]1CCCCO[C@@H](CN(C)Cc2ccccc2)[C@@H](C)CN([C@H](C)CO)C(=O)c2cc(NC(=O)CCCN(C)C)ccc2O1 | 3 | nt | 0 | nt
SMILES | CASP6 VEID inh | SUMO HTRF inh | SIRT5 block | NSD2 inh | others
O=c1cc2oc3cc(O)c(O)cc3c(-c3ccccc3[N+](=O)[O-])c-2cc1O | 96* | ? | 16* | 128* | CASP1 counter=-1
COc1cc(C(=O)Nc2cccc(C(=O)Nc3cc(C)ccn3)c2)cc(OC)c1OC | nt | nt | nt | -1
CN1CCN(C(=O)C[C@H]2CC[C@H]3[C@H](COc4ccc(NC(=O)C5CCCCC5)cc4C(=O)N3C)O2)CC1 | 0 | nt | -2 | nt
O=C(O)c1c2c(nc3ccc(S(=O)(=O)N4CCC(C(=O)NCc5ccccc5Cl)CC4)cc13)CCCC2 | 44* | 22 | 1 | 5
COc1cc(NC(C)CCCNC(C)C)c2ncccc2c1OC (stereo unspecified) | 38* | nt | nt | 111* | CASP1 counter=1
Cc1cccc(NC(=O)CNC(=O)c2cccc(-n3cccc3)c2)c1C | 83* | nt | -2 | 2 | CASP1 counter=0
CCOC(=O)c1sc2nc(OCCN3CCOCC3)cc(C)c2c1N | 82* | nt | 17* | nt | CASP1 counter=5
Nc1cc2c(cc1Br)[nH]c(=O)c1ccccc12 | 42* | nt | -1 | nt | CASP1 counter=6
N=C1S/C(=C\c2ccccc2F)C(=O)N1c1ccc(F)cc1 | -3 | -6 | -33 | 1
COCC(=O)Nc1ccc2c(c1)[C@H]1C[C@H](CC(=O)N3CCc4ccccc4C3)O[C@H](CO)[C@H]1O2 | 6 | nt | 4 | nt
O=C(C[C@@H]1C[C@H]2c3cc(NC(=O)NC4CCCCC4)ccc3O[C@H]2[C@H](CO)O1)NCc1ccccn1 | 75* | nt | 1 | nt | CASP1 counter=1
Oc1cc(NCCN2CCOCC2)cc2cccnc12 | 90* | nt | -3 | nt | CASP1 counter=-2
CCCCN(C(=O)c1cccc(-n2cccc2)c1)c1c(N)n(CCC)c(=O)[nH]c1=O | 41* | nt | 1 | 0 | CASP1 counter=8
